# Results: PubChem BioAssay (EPA / NIEHS)
# Results filed as inconclusive are left out. Calls of active or inactive are those of the source. How the source made its calls, unless noted: active means hit-call score of the fitted dose curve at least 0.9, where 1 is the maximum; inactive means score below 0.9.
# Key:
# [1] = target: Glucocorticoid receptor (Homo sapiens) (UniProt P04150); assay: ATG_GR_TRANS: Attagene TRANS-FACTORIAL HepG2 Assay for human Glucocorticoid Receptor (GR) (AID 2282978; active means hit-call score of the fitted dose curve at least 0.9, where 1 is the maximum;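 further: activators score as hits since higher reporter transcript over DMSO is fitted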); conditions: HepG2 Attagene TRANS GR reporter, mRNA transcription
# Glucocorticoid receptor (Homo sapiens), sequence (P04150 whole entry, looked up, the tested form may be a part): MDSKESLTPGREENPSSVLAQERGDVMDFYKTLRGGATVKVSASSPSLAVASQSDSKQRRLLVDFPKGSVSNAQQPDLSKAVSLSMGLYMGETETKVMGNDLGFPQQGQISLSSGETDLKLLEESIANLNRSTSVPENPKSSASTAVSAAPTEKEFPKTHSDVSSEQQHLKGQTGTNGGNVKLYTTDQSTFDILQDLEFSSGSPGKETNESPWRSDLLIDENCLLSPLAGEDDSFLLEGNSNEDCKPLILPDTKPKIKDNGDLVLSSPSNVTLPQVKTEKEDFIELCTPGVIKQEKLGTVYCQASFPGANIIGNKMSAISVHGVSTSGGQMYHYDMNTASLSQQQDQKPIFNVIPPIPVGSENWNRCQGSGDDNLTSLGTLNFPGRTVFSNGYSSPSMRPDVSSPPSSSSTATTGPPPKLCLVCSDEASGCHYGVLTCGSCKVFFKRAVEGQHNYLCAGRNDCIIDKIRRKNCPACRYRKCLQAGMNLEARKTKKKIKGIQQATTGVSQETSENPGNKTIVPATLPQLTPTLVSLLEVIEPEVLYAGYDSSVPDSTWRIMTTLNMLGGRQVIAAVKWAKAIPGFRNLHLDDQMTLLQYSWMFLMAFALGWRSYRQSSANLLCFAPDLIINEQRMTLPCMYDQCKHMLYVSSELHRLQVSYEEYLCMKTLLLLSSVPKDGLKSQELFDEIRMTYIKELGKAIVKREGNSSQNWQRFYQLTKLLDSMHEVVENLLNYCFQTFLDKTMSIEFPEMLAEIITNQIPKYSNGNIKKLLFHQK
# Method in brief: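 Exogenous NR-GAL4 fusion activity was assessed through induced GAL4-UAS reporter transcripts in transfected human HepG2 cells, quantified after 24 h by RT-PCR and fluorescent capillary electrophoresis with DMSO as baseline.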
# [2] = target: Oxysterols receptor LXR-alpha (Homo sapiens) (UniProt Q13133); assay: ATG_LXRa_TRANS: Attagene TRANS-FACTORIAL HepG2 Assay for human Liver X Receptor alpha (LXRa) (AID 2282980; active means hit-call score of the fitted dose curve at least 0.9, where 1 is the maximum); conditions: HepG2 Attagene TRANS reporter, LXRa transactivation
# Oxysterols receptor LXR-alpha (Homo sapiens), sequence (Q13133 whole entry, looked up, the tested form may be a part): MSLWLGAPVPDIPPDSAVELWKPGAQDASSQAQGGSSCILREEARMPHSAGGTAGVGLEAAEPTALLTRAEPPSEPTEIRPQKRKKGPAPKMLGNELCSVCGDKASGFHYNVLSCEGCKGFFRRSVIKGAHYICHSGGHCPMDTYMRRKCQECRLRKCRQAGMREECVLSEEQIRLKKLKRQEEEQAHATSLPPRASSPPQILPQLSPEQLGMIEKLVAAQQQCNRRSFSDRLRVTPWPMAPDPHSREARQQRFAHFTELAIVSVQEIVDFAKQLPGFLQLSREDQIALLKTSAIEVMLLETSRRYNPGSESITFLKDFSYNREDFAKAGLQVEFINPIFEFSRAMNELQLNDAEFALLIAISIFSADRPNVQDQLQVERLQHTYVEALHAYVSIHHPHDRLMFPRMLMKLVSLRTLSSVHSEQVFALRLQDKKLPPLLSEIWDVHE
# Method in brief: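 HepG2 cells transiently transfected with GAL4-UAS reporter units for chimeric NR-Gal4 proteins, exposed to chemicals for 24 h. Reporter mRNA quantified by RT-PCR and capillary electrophoresis; gain of signal fitted relative to DMSO.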
# [3] = ATG_M_06_TRANS: Attagene TRANS-FACTORIAL HepG2 Assay for M06 Transcription Factor (Internal Marker) (AID 2282983; active means hit-call score of the fitted dose curve at least 0.9, where 1 is the maximum;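 further: reporter transcript level by RT-PCR then capillary electrophoresis fluorescence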); conditions: HepG2 Attagene TRANS M06 internal marker reporter
# Method in brief: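 mRNA levels of a reporter transcript, quantified as FAM fluorescence on capillary electrophoresis, served as readout. HepG2 cells expressing exogenous GAL4-chimera reporter constructs were exposed for 24 h. Gain of signal over DMSO was evaluated.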
# [4] = ATG_M_32_TRANS: Attagene TRANS-FACTORIAL HepG2 Assay for M32 Transcription Factor (Internal Marker) (AID 2282984; active means hit-call score of the fitted dose curve at least 0.9, where 1 is the maximum;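 further: transcript level of a background control reporter unit measured by RT-PCR and capillary electrophoresis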); conditions: HepG2 Attagene TRANS M32 internal marker reporter
# Method in brief: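 Cell-based TRANS-format assay in HepG2: exogenous chimeric GAL4 reporter units transiently expressed, compounds applied 24 h. Reporter mRNA detected by RT-PCR plus capillary electrophoresis; this readout is an internal background marker.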
# [5] = target: Nuclear receptor subfamily 4 group A member 2 (Homo sapiens) (UniProt P43354); assay: ATG_NURR1_TRANS: Attagene TRANS-FACTORIAL HepG2 Assay for human Nuclear Receptor Related Protein 1 (NURR1) (AID 2282985; active means hit-call score of the fitted dose curve at least 0.9, where 1 is the maximum); conditions: HepG2 Attagene TRANS reporter, mRNA readout
# Nuclear receptor subfamily 4 group A member 2 (Homo sapiens), sequence (P43354 whole entry, looked up, the tested form may be a part): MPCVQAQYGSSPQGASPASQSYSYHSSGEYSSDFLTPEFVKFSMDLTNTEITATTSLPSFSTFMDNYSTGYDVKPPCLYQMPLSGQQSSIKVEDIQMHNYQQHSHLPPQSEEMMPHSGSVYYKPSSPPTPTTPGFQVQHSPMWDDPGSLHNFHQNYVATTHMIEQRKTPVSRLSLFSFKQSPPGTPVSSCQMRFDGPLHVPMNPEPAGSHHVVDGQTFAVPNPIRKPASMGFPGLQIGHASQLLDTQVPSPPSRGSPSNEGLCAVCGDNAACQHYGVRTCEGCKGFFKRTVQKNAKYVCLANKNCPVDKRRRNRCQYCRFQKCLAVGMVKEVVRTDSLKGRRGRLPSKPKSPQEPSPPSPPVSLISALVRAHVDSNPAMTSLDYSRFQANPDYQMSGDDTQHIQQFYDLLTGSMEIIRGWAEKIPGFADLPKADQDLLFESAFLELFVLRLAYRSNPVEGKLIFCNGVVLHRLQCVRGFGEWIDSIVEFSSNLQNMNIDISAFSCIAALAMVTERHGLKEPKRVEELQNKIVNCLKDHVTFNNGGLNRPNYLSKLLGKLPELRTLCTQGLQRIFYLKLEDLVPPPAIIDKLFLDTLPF
# Method in brief: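 Measures transcriptional activation by an exogenous NR-Gal4 chimera in transfected HepG2 liver cells. After 24 h, reporter RNA is reverse-transcribed, amplified and resolved by capillary electrophoresis; DMSO defines baseline.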
# [6] = target: Transcriptional activator Myb (Homo sapiens) (UniProt P10242); assay: ATG_Myb_CIS: Attagene CIS-FACTORIAL HepG2 Assay for human Myeloblastosis (Myb) Proto-Oncogene Transcription Factor (AID 2282986); conditions: HepG2 Attagene CIS-FACTORIAL Myb reporter transcription; actives raise or lower the signal
# Transcriptional activator Myb (Homo sapiens), sequence (P10242 whole entry, looked up): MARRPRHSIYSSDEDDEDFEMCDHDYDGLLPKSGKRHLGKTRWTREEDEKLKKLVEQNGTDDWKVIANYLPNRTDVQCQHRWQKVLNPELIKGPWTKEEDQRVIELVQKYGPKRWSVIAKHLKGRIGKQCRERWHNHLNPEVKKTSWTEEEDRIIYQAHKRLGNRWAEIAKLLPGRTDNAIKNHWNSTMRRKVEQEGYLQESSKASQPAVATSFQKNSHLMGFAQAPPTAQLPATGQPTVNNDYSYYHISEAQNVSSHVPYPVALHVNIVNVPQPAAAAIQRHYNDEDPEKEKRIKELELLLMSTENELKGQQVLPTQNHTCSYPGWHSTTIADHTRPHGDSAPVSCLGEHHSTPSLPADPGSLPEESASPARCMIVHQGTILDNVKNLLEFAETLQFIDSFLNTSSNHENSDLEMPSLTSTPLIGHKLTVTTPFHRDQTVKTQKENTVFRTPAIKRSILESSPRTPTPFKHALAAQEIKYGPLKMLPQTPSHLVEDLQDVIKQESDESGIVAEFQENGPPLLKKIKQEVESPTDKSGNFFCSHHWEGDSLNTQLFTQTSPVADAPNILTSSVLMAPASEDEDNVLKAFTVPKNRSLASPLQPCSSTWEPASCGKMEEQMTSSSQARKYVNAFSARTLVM
# Method in brief: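 In this HepG2 transient-transfection format, cis-regulated reporter mRNA is quantified 24 h post-dosing by RT-PCR with capillary electrophoresis, fitted bidirectionally to DMSO baseline.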
# [7] = target: Nuclear respiratory factor 1 (Homo sapiens) (UniProt Q16656); assay: ATG_NRF1_CIS: Attagene CIS-FACTORIAL HepG2 Assay for human Nuclear Respiratory Factor 1 (NRF1) Orphan Gene (AID 2282987); conditions: HepG2 NRF1 cis-element reporter, Attagene multiplex; actives raise or lower the signal
# Nuclear respiratory factor 1 (Homo sapiens), sequence (Q16656 whole entry, looked up): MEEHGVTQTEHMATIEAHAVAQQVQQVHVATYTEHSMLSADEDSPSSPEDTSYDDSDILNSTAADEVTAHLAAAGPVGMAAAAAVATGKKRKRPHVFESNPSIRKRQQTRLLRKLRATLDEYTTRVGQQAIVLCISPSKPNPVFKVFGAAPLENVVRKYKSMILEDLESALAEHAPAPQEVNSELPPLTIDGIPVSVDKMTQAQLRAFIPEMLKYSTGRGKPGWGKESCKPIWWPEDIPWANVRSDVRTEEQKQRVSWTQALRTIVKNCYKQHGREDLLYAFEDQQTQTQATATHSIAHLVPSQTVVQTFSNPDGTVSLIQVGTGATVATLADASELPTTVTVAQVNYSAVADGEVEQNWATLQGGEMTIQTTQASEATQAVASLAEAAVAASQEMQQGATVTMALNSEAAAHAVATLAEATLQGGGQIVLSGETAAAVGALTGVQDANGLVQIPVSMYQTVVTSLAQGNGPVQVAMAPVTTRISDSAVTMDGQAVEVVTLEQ
# Method in brief: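 Using DMSO as baseline, gain- or loss-of-signal was fitted for reporter mRNA levels in HepG2 cells transiently transfected with cis-regulated reporter units. Samples were taken 24 h after dosing and read by RT-PCR with capillary electrophoresis.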
# [8] = ATG_NFI_CIS: Attagene CIS-FACTORIAL HepG2 Assay for human Nuclear Factor I (NFI) (AID 2282989); conditions: HepG2 cis-regulatory reporter, NFI response element transcription; actives raise or lower the signal
# Method in brief: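 Transient MRTU transfection of HepG2 → 24 h chemical dosing → total RNA, oligo(dT) RT → PCR, 6-FAM primer extension, HpaI cut → capillary electrophoresis. Endpoint fitted bidirectionally relative to DMSO.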
# [9] = ATG_NF_kB_CIS: Attagene CIS-FACTORIAL HepG2 Assay for human Nuclear Factor Kappa B (NF-kB) (AID 2282991); conditions: HepG2 Attagene cis-factorial NF-kB reporter mRNA; actives raise or lower the signal
# Method in brief: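 Endpoint from a 52-component multiplexed HepG2 reporter panel: cis-regulated transcription units transiently transfected, 24 h dosing, reporter mRNA quantified by RT-PCR and capillary electrophoresis, scored as increase or decrease against DMSO.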
# [10] = ATG_NRF2_ARE_CIS: Attagene CIS-FACTORIAL HepG2 Assay for human Nuclear Factor Erythroid 2 Related Factor 2 (NFR2) response to Antioxidant Response Elements (ARE) (AID 2282992); conditions: HepG2 Attagene ARE/NRF2 reporter, transcription factor activity; actives raise or lower the signal;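 on AC50: reporter mRNA level measured by RT-PCR and capillary electrophoresis fluorescence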
# Method in brief: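 Readout: reporter mRNA quantified by RT-PCR plus FAM-labelled primer extension, HpaI digestion and capillary electrophoresis, 24 h after dosing transfected HepG2 cells. Gain or loss of signal is fitted bidirectionally against DMSO baseline.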
# [11] = ATG_Oct_MLP_CIS: Attagene CIS-FACTORIAL HepG2 Assay for human Octamer-Binding Transcription Factor (Oct) (AID 2282993); conditions: HepG2 Attagene cis-factorial Oct reporter, mRNA; actives raise or lower the signal
# Method in brief: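 Transient MRTU transfection of HepG2 → 24 h compound treatment → RNA isolation, reverse transcription, PCR → 6-FAM primer extension, HpaI digest → capillary electrophoresis. Activity fitted both directions against DMSO.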
# [12] = target: Cellular tumor antigen p53 (Homo sapiens) (UniProt P04637); assay: ATG_p53_CIS: Attagene CIS-FACTORIAL HepG2 Assay for human p53 Transcription Factor (AID 2282994); conditions: HepG2 p53 cis-element reporter, Attagene mRNA; actives raise or lower the signal
# Cellular tumor antigen p53 (Homo sapiens), sequence (P04637 whole entry, looked up): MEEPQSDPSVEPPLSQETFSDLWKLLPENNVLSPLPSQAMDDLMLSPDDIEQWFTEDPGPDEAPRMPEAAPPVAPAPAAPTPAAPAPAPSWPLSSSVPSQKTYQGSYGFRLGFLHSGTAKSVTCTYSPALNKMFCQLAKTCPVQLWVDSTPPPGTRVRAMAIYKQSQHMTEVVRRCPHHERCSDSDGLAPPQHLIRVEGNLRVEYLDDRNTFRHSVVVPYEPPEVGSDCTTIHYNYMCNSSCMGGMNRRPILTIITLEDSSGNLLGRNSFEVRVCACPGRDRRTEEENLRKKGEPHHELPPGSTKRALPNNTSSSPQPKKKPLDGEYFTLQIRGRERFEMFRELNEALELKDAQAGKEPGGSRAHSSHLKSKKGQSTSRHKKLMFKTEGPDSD
# Method in brief: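 Read-out: reporter mRNA by RT-PCR plus capillary electrophoresis with fluorescence detection. Human HepG2 liver cells carried transfected multi-reporter cis-element constructs, dosed 24 h. Gain or loss of signal fitted bidirectionally against DMSO control.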
# [13] = target: Hepatocyte nuclear factor 4-alpha (Homo sapiens) (UniProt P41235); assay: ATG_HNF4a_TRANS: Attagene TRANS-FACTORIAL HepG2 Assay for human Hepatocyte Nuclear Factor 4 alpha (HNF4a) (AID 2282982; active means hit-call score of the fitted dose curve at least 0.9, where 1 is the maximum); conditions: HepG2 HNF4a transactivation reporter, mRNA readout
# Hepatocyte nuclear factor 4-alpha (Homo sapiens), sequence (P41235 whole entry, looked up): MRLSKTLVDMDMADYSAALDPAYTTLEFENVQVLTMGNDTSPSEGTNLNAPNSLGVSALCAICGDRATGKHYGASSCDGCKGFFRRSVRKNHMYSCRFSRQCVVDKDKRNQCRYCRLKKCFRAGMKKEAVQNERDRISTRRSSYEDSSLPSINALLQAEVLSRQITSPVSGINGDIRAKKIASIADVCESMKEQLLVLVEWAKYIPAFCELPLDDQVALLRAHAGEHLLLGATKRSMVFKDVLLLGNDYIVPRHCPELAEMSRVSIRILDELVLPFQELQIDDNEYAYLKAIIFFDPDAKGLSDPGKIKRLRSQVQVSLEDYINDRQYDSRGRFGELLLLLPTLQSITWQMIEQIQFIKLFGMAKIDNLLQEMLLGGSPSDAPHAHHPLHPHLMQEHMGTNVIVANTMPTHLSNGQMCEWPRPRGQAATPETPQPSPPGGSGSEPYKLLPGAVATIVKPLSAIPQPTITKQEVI
# Method in brief: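 Multiplexed reporter assay: transfected HepG2, 24 h exposure, total RNA → oligo(dT) RT → PCR → 6-FAM extension → HpaI digest → CE fluorescence. DMSO = negative control.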
# [14] = target: Myc proto-oncogene protein (Homo sapiens) (UniProt P01106); assay: ATG_Myc_CIS: Attagene CIS-FACTORIAL HepG2 Assay for human Myelocytomatosis (Myc) Proto-Oncogene Transcription Factor (AID 2282990); conditions: HepG2, Attagene cis-reporter transcription factor activity; actives raise or lower the signal
# Myc proto-oncogene protein (Homo sapiens), sequence (P01106 whole entry, looked up): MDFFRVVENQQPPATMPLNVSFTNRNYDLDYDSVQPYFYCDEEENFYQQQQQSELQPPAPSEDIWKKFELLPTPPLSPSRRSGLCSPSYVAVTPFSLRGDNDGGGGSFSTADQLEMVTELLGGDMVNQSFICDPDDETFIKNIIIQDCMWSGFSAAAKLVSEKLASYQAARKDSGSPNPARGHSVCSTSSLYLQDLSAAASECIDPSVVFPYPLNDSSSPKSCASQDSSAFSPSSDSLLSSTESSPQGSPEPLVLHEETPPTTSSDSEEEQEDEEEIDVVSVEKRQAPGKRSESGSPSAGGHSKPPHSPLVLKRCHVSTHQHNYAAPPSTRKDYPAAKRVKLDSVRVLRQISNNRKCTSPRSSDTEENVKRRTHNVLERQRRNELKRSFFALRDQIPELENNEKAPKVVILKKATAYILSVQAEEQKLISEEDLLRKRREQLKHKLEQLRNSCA
# Method in brief: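 HepG2, transient MRTU transfection (cis promoters, endogenous TFs); 24 h dosing; TriZol RNA → oligo(dT) RT → PCR → 6-FAM primer extension → HpaI cut → CE. Bidirectional fit vs DMSO.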
# [15] = target: Oxysterols receptor LXR-beta (Homo sapiens) (UniProt P55055); assay: ATG_LXRb_TRANS: Attagene TRANS-FACTORIAL HepG2 Assay for human Liver X Receptor beta (LXRb) (AID 2282981; active means hit-call score of the fitted dose curve at least 0.9, where 1 is the maximum); conditions: HepG2 Attagene TRANS GAL4-LXRb reporter, mRNA
# Oxysterols receptor LXR-beta (Homo sapiens), sequence (P55055 whole entry, looked up, the tested form may be a part): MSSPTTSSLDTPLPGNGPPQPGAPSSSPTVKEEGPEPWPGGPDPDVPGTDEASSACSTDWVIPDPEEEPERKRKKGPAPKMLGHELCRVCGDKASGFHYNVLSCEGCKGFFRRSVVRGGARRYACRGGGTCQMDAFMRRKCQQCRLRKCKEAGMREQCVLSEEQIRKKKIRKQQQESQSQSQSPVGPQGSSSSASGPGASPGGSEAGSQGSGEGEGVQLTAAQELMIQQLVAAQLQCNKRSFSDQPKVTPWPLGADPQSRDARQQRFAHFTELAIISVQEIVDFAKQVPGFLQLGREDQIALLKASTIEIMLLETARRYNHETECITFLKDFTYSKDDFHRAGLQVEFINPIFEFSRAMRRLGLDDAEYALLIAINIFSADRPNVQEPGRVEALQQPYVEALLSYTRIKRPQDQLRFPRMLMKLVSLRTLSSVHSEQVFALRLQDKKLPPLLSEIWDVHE
# Method in brief: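 After 24 h of chemical treatment, transfected HepG2 cells yield total RNA; reporter cDNA is PCR-amplified, FAM-labelled, HpaI-cut and run on capillary electrophoresis. Signal reflects chimeric LXRb-Gal4 activity on GAL4-UAS reporters.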
# [16] = BSK_3C_TissueFactor: BioMAP Diversity Plus: 3C Assay for Tissue Factor Biomarker Activity (AID 2282997); conditions: BioMAP 3C HUVEC, tissue factor biomarker readout; actives raise or lower the signal
# Method in brief: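 Tissue Factor measured by ELISA, 24 h after treatment of primary HUVEC in the BioMAP 3C setting.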
# [17] = BSK_3C_uPAR: BioMAP Diversity Plus: 3C Assay for Urokinase-type plasminogen activator receptor (uPAR) Biomarker Activity (AID 2282998); conditions: BioMAP 3C HUVEC, uPAR biomarker ELISA; actives raise or lower the signal
# Method in brief: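 ELISA readout of uPAR on human vascular endothelium (umbilical vein primary cells), taken 24 h after chemical dosing. Increases and decreases are both fitted relative to DMSO vehicle.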
# [18] = BSK_3C_VCAM1: BioMAP Diversity Plus: 3C Assay for Vascular cell adhesion molecule 1 (VCAM1) Biomarker Activity (AID 2282999); conditions: BioMAP 3C HUVEC, VCAM1 ELISA, cytokine-stimulated; actives raise or lower the signal
# Method in brief: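 Activity fitted in both directions relative to DMSO, with ELISA measurement of the surface marker on primary HUVEC (3C) at 24 h post-treatment; parallel SRB staining (0.1% SRB, TCA-fixed, 560 nm) flagged overt cytotoxicity.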
# [19] = BSK_4H_Eotaxin3: BioMAP Diversity Plus: 4H Assay for Eotaxin 3 Biomarker Activity (AID 2283000); conditions: primary human endothelial cells (HUVEC); actives raise or lower the signal;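 further: CCL26 protein level quantified by ELISA in parallel with SRB cytotoxicity check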
# Method in brief: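 Eotaxin-3 (CCL26) levels were measured by ELISA in HUVEC primary cultures 24 h post-dosing. Gain or loss of signal was fitted in both directions, with DMSO serving as baseline and negative control.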
Compound,outcome [1],outcome [2],outcome [3],outcome [4],outcome [5],outcome [6],outcome [7],outcome [8],outcome [9],outcome [10],outcome [11],outcome [12],outcome [13],outcome [14],outcome [15],AC50 [10],outcome [16],outcome [17],outcome [18],outcome [19]
CC(C)CCCCCCCCCCCCCCC(=O)O,inactive,inactive,inactive,inactive,inactive,inactive,inactive,inactive,inactive,inactive,inactive,inactive,–,–,–,–,–,–,–,–
C=C1C[C@]23C[C@@]1(O)CC[C@H]2[C@@]12C=C[C@H](O)[C@@](C)(C(=O)O1)[C@H]2[C@@H]3C(=O)O,inactive,inactive,inactive,–,–,–,inactive,inactive,–,inactive,inactive,–,inactive,inactive,–,–,–,–,–,–
CC=CC=CCOC(=O)C(C)C,inactive,–,–,inactive,inactive,inactive,inactive,inactive,–,–,inactive,inactive,inactive,inactive,inactive,27.1 µM (active),–,–,–,–
CN1CCOCC1,inactive,inactive,–,inactive,–,inactive,inactive,inactive,–,inactive,inactive,inactive,–,inactive,–,–,–,–,–,–
COc1ccccc1N=Nc1c(S(=O)(=O)O)cc2cc(S(=O)(=O)O)cc(NC(C)=O)c2c1O,inactive,inactive,inactive,inactive,inactive,inactive,inactive,inactive,inactive,inactive,inactive,inactive,–,inactive,–,–,–,–,–,–
CCOCCOCCOCC,inactive,inactive,–,inactive,inactive,inactive,inactive,inactive,inactive,inactive,inactive,inactive,inactive,inactive,–,–,–,–,–,–
CC(C)(N=C=O)c1cccc(C(C)(C)N=C=O)c1,inactive,inactive,inactive,inactive,inactive,inactive,inactive,inactive,inactive,–,inactive,–,–,inactive,–,13 µM (active),inactive,inactive,inactive,inactive
CCO/C=C1\N=C(c2ccccc2)OC1=O,inactive,–,–,–,inactive,inactive,inactive,inactive,inactive,inactive,inactive,inactive,inactive,inactive,inactive,–,–,–,–,–
CS(=O)(=O)c1ccc(Cl)cc1,inactive,inactive,inactive,inactive,–,inactive,inactive,inactive,–,inactive,inactive,–,–,inactive,inactive,–,–,–,–,–
N[C@@H](Cc1cc(I)c(Oc2cc(I)c(O)c(I)c2)c(I)c1)C(=O)O,inactive,–,inactive,inactive,inactive,–,inactive,inactive,inactive,–,inactive,inactive,inactive,inactive,inactive,36.5 µM (active),–,–,–,–
